Measured values reported in article PMC7826789 (International Journal of Molecular Sciences, 2021).

test system: TXK; conditions: Compound Concentration (nM):1000
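Note: KINOMEscan scanMAX binding as percent activity remaining versus control; lower means stronger binding.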

SMILES | Percent Control
COc1cc(N2CCN(C(C)C)CC2)ccc1Nc1nc(Nc2ccc(F)cc2C(=O)NC[C@@H](O)CO)c2cc[nH]c2n1 [GSK1392956A] | 92%
Nc1ncnc2occ(-c3ccc(NC(=O)Nc4cc(C(F)(F)F)ccc4F)cc3)c12 [GW770249X] | 100%
NS(=O)(=O)c1ccc(N/N=C2\C(=O)Nc3ccc(C(=O)NCc4ccncc4)cc32)cc1 [GW300657X] | 100%
COc1cccc(-c2c[nH]c3c(N/N=C/c4ccncc4)ncnc23)c1 [GW814408X] | 100%
COc1ccc2c(-c3ccnc(Nc4cccc(OC(F)(F)F)c4)n3)cnn2n1 [GW810372X] | 67%
CCS(=O)(=O)c1ccc(OC)c(Nc2ncc(-c3cccc(OC)c3)o2)c1 [GW580509X] | 74%
Cl.O=C(Nc1ccc(Oc2ccc3[nH]c(NC(=O)c4ccco4)nc3c2)cc1)Nc1cc(C(F)(F)F)ccc1F [GW683134A] | 80%
CCn1c(-c2nonc2N)nc2c(C#CC(C)(C)O)nc(OCCNC)cc21.Cl [GSK949675] | 100%
COc1cccc(-n2ncc3c(N/N=C/c4ccncc4)ncnc32)c1 [GW784752X] | 90%
COc1ccccc1-c1cc(/C=C2\C(=O)Nc3ncc(Br)cc32)cc(Br)c1O [GW442130X] | 100%
Cl.O=C(O[C@H]1CN[C@H](C#Cc2cc3ncnc(Nc4ccc5c(cnn5Cc5ccccc5)c4)c3s2)C1)N1CCOCC1 [GSK200398A] | 83%
COc1cc2ncn(-c3cc(O[C@H](C)c4ccccc4Cl)c(C(N)=O)s3)c2cc1OC [GSK237701A] | 96%
Cl.O=C(Nc1ccc(Oc2ccc3[nH]c(NC(=O)c4ccccc4)nc3c2)cc1)Nc1cc(C(F)(F)F)ccc1F [GW709042A] | 97%
NS(=O)(=O)c1ccc(N/N=C2\C(=O)Nc3ccc(C(=O)NCCc4c[nH]cn4)cc32)cc1 [GW300660X] | 100%
CN1CCN(C(=O)c2ccc(NC(=O)Nc3ccc(N(C)c4ccnc(Nc5ccc(CS(C)(=O)=O)cc5)n4)cc3)cc2)CC1.Cl [GW830263A] | 15%
CN(C)CCNC(=O)Nc1ccc(N(C)c2ccnc(Nc3ccc(CS(C)(=O)=O)cc3)n2)cc1.Cl [GW830900A] | 61%
COc1cc(C)c(N(C)C(=O)CN(C)C)cc1Nc1nc(Nc2cccc(F)c2C(N)=O)c2cc[nH]c2n1 [GSK2219385] | 90%
CCS(=O)(=O)c1ccc(OC)c(Nc2ncc(-c3cccc(F)c3)o2)c1 [GW621970X] | 42%
Cc1cc(O)cc(C)c1/C=C/c1cncc(C(N)=O)c1 [GW435821X] | 100%
COc1ccc(COc2ccc(Cc3cnc(N)nc3N)cc2OC)cc1 [GW632580X] | 90%

SMILES | Percent Control
COc1cc(/C=N/Nc2ncnc3[nH]ncc23)ccc1O [GW578748X] | 83%
NS(=O)(=O)c1ccc(N/N=C2\C(=O)Nc3ccc(Cl)cc32)cc1 [GW280670X] | 100%
CN(C)c1cc2c(Nc3ccc4c(cnn4Cc4ccccc4)c3)ncnc2cn1 [GW282974X] | 89%
COc1cc(C=NNc2ncnc3c2cnn3-c2ccccc2)ccc1O [GW513184X] | 100%
CC(C)COC(=O)c1ccc2c(c1)/C(=C/Nc1ccc(S(N)(=O)=O)cc1)C(=O)N2 [GW416981X] | 100%
C[C@@H](Oc1cc(-n2cnc3ccc(OC4CCN(C)CC4)cc32)sc1C(N)=O)c1ccccc1Cl [GSK579289A] | 60%
COC(=O)Nc1nc2ccc(Oc3ccc(NC(=O)Nc4cc(C(F)(F)F)ccc4F)cc3)cc2s1.Cl [GW693917A] | 77%
O=C1Nc2ccc(C(=O)c3ccco3)cc2C1=Cc1cc(Cl)c(O)c(Cl)c1 [GW406108X] | 100%
Cl.O=S1CCN(Cc2ccc(-c3ccc4ncnc(Nc5ccc(OCc6ccccc6)c(F)c5)c4c3)o2)CC1 [GW576924A] | 100%
CC1=C(C(=O)Nc2ccc3[nH]ncc3c2)C(c2ccc(Cl)c(Cl)c2)CC(=O)N1 (stereo not shown) [GSK299115A] | 100%
O=C(Nc1n[nH]c2nc(-c3ccc(O)cc3)c(Br)cc12)C1CC1 [SB-725317] | 100%
COc1ccc2cc(-c3c(-c4ccncc4)nc(-c4ccc(S(C)(=O)=O)cc4C)n3C)ccc2c1 [SB-633825] | 90%
COc1cc2ncnc(Nc3ccc4c(cnn4Cc4ccccc4)c3)c2cc1OC.Cl [GW282449A] | 100%
Cl.c1ccc(Cc2nc3ccc(Nc4ncnc5ccccc45)cc3[nH]2)cc1 [GR269666A] | 100%
NS(=O)(=O)c1ccc(N/N=C2\C(=O)Nc3ccc(-c4cnco4)cc32)cc1 [GW276655] | 76%
COc1ccc2[nH]c3c4[nH]c5ccc(OC)cc5c4c4c(c3c2c1)C(=O)NC4=O [GW296115X] | 100%
CCc1ccc(Oc2nccc(-c3c(-c4ccc(F)cc4)ncn3C3CCNCC3)n2)cc1 [SB-242719] | 91%
CC1=C(C(=O)Nc2ccc3[nH]ncc3c2)C(c2ccc3ccccc3c2)CC(=O)N1 (stereo not shown) [GSK270822A] | 91%
NS(=O)(=O)c1ccc(Nc2ncc(-c3ccccc3)o2)cc1 [GW572399X] | 100%
C/C(Nc1ccc(S(N)(=O)=O)cc1)=C1/C(=O)Nc2ccccc21 [GW335962X] | 100%
